Activity calls are given as the source filed them. Unless noted, no rule for the calls is given here.
Experiments:
[1] = test system: Wnt5a (protein binding on small-molecule microarray); test: small molecules binding Wnt5a protein – biophysical, small-molecule microarray, 635/667 nm fluorescence, primary screen (AID 1142); details: 635 nm fluorescence, higher = more signal;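 also: fluorescence read at 667 nm with signal to noise per printed feature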
[2] = ATP-based viability of Huh7 replicon cells – cell-based, CellTiter-Glo luminescence, basal, 48 h, cytotoxicity control for HCV replication inhibitor project, primary screen (AID 1143); details: higher = more signal, called active from +8 up or from −8 down;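 also: Huh7 hepatoma cells carrying a hepatitis C replication reporter with no stimulus; test concentration not given here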
[3] = Pseudomonas biofilm growth suppression – PAO1 strain, BacTiter-Glo luminescence, LB-PBS, primary screen (AID 1144); details: P. aeruginosa PAO1 biofilm, 12 h, higher = more signal
[4] = basal CRE-LacZ reporter activity in PC12 – cell-based, unstimulated, primary screen (AID 1145); details: no forskolin, luminescence, 4.5 h, higher = more signal, called active from +8 up or from −8 down
[5] = forskolin-driven CRE-LacZ activity in PC12 – cell-based, CRE-LacZ reporter, forskolin-stimulated, primary screen (AID 1146); details: luminescence, 4.5 h, higher = more signal, called active from +8 up or from −8 down;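 also: PC12 cells with 6xCRE LacZ reporter stimulated by forskolin 10 µM; beta-galactosidase reporter signal reflecting CREB driven transcription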
[6] = biological target: Streptavidin (Streptomyces avidinii) (UniProt P22629); test: compounds binding control protein streptavidin – biophysical, small-molecule microarray, 635/667 nm fluorescence, artefact control for SMM compound annotation, primary screen (AID 1147); details: higher = more signal;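 also: signal reflects streptavidin binding to arrayed compounds as a control protein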
Sequence of Streptavidin (Streptomyces avidinii) (P22629 whole entry, looked up): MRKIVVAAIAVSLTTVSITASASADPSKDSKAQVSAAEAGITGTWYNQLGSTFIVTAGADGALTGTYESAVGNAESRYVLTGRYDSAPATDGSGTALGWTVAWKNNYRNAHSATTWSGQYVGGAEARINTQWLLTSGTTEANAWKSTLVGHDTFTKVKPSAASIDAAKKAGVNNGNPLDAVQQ

[7] = probe aInhba binding on compound microarray – biochemical, small-molecule microarray, 635/667 nm fluorescence, primary screen (AID 1148); details: higher = more signal;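 also: score merges 667nm spot fluorescence with signal-to-noise for antibody binding to printed compounds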
Torsin-1A (Homo sapiens) [8] = biological target: Torsin-1A (Homo sapiens) (UniProt O14656); test: TOR1A wild-type binding on microarray – cell lysate, small-molecule microarray, lysate, 635/667 nm, primary screen (AID 1149); details: COS7 hTOR1A-WT lysate, 635 nm fluorescence, higher = more signal
Sequence of Torsin-1A (Homo sapiens) (O14656 whole entry, looked up): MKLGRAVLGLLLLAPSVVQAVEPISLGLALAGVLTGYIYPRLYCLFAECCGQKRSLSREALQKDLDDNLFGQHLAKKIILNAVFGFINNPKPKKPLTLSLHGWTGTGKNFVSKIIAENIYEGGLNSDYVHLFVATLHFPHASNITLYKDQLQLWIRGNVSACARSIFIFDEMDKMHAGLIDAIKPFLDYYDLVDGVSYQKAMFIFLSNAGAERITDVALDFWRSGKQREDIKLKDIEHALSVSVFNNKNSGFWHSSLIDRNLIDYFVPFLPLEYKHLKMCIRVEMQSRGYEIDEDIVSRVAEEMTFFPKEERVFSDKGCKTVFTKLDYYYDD

Torsin-1A (Homo sapiens) [9] = biological target: Torsin-1A (Homo sapiens) (UniProt O14656); test: torsin A mutant lysate binding on microarrays – cell lysate, small-molecule microarray, COS7 lysate, 635/667 nm fluorescence, primary screen (AID 1150); details: COS7 hTOR1A mutant lysate, 635 nm fluorescence, higher = more signal;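 also: score pools 667 nm emission and signal to noise measuring lysate protein binding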
[10] = test system: Sonic hedgehog protein (Shh); test: Sonic hedgehog microarray binding compounds – biochemical, small-molecule microarray, 635/667 nm fluorescence, primary screen (AID 1151); details: 635 nm fluorescence, higher = more signal;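 also: Shh protein binding to compounds spotted on small-molecule microarray slides; score combines spot fluorescence intensity with signal-to-noise across triplicate slides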
[11] = optical density shifts of acrAB sulA E. coli – strain DRC41, OD650, 48 h, E. coli filamentation inducer project, primary screen (AID 1152); details: higher = more signal, called active from +8 up or from −8 down;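 also: E. coli MC1000 strain DRC41 lacking acrAB efflux pump and sulA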
[12] = probe aLefty1 binding on compound microarray – biochemical, small-molecule microarray, 635/667 nm fluorescence, primary screen (AID 1153); details: higher = more signal;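 also: score merges spot fluorescence with signal-to-noise ratio from the scanned slide images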
[13] = plasmodial surface anion channel blockers, osmotic lysis – cell-based, P. falciparum Indochina, OD700, 1 h, primary screen (AID 1154); details: P. falciparum Indochina infected RBC osmotic lysis, higher = more signal, called active from +8 up or from −8 down
[14] = plasmodial surface anion channel blockers, osmotic lysis – cell-based, P. falciparum Indochina, OD700, 2 h, primary screen (AID 1155);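 also: lysis reports solute entry through the parasite surface anion channel PSAC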; details: P. falciparum Indochina infected erythrocytes, higher = more signal, called active from +8 up or from −8 down
[15] = changes in parasitized red cell lysis, either direction – P. falciparum Indochina, OD700, 3 h, PSAC antagonist project, primary screen (AID 1156); details: P. falciparum-infected erythrocytes, osmotic lysis, higher = more signal, called active from +8 up or from −8 down
[16] = plasmodial surface anion channel blockers, osmotic lysis – cell-based, P. falciparum Indochina, OD700, 18 h, primary screen (AID 1157); details: P. falciparum Indochina infected erythrocytes, osmotic lysis OD700, 18 h; higher = more signal, called active from +8 up or from −8 down
[17] = S6 kinase pathway phospho-S6 level changes – cell-based, A549, cytoblot, luminescence, serum-stimulated, primary screen (AID 1158); details: 5 h, higher = more signal;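 also: serum-stimulated A549 lung adenocarcinoma cells; signal is phosphorylated S6 detected by cytoblot immunostaining with HRP secondary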
[18] = biological target: NADPH oxidase 2 (Homo sapiens) (UniProt P04839); test: compounds shifting NOX2 Amplex Red fluorescence – cell-based, HEK293-NOX2, PMA-stimulated, NOX inhibitor project, primary screen (AID 1159); details: 45 min, higher = more signal, called active from +8 up or from −8 down; also: test concentration not given here
Sequence of NADPH oxidase 2 (Homo sapiens) (P04839 whole entry, looked up): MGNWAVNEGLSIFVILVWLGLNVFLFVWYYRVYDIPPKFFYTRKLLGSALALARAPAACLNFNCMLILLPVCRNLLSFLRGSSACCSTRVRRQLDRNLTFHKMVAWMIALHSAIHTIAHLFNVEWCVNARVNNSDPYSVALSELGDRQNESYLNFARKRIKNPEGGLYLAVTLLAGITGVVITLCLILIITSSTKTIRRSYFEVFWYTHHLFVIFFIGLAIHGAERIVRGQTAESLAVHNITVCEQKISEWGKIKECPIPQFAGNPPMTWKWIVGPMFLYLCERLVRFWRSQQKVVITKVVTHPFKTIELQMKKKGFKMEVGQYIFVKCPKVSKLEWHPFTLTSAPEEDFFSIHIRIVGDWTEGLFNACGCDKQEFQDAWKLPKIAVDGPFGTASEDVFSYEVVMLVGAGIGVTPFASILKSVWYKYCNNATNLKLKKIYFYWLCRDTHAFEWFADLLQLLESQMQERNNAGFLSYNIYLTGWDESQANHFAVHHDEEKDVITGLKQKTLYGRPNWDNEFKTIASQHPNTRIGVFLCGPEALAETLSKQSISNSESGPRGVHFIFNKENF

[19] = biological target: NADPH oxidase 4 (Homo sapiens) (UniProt Q9NPH5); test: compounds shifting NOX4 Amplex Red fluorescence – cell-based, HEK293-NOX4, tetracycline-induced, NOX inhibitor project, primary screen (AID 1160); details: HEK293-NOX4, Amplex Red H2O2 fluorescence, 45 min; higher = more signal, called active from +8 up or from −8 down
Sequence of NADPH oxidase 4 (Homo sapiens) (Q9NPH5 whole entry, looked up): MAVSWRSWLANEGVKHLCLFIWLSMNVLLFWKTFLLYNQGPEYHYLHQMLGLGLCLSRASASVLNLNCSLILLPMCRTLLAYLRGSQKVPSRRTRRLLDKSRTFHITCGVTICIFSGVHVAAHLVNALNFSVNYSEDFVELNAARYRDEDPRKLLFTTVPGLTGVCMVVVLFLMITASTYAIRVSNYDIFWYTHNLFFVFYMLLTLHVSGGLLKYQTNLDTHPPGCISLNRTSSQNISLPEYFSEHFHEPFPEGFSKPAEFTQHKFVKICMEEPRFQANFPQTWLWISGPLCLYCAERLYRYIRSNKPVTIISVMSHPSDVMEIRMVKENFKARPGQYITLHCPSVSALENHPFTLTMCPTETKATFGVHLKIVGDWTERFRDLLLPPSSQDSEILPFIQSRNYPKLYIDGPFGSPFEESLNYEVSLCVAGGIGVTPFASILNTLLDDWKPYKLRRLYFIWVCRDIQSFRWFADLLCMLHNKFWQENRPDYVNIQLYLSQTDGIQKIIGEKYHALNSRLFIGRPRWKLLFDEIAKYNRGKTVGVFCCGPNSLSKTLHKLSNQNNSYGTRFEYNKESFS

[20] = biological target: NADPH oxidase 5 (Homo sapiens) (UniProt Q96PH1); test: compounds shifting NOX5 Amplex Red fluorescence – cell-based, HEK293-NOX5, NOX inhibitor project, primary screen (AID 1161); details: HEK293-NOX5, ionomycin, 45 min, higher = more signal
Sequence of NADPH oxidase 5 (Homo sapiens) (Q96PH1 whole entry, looked up): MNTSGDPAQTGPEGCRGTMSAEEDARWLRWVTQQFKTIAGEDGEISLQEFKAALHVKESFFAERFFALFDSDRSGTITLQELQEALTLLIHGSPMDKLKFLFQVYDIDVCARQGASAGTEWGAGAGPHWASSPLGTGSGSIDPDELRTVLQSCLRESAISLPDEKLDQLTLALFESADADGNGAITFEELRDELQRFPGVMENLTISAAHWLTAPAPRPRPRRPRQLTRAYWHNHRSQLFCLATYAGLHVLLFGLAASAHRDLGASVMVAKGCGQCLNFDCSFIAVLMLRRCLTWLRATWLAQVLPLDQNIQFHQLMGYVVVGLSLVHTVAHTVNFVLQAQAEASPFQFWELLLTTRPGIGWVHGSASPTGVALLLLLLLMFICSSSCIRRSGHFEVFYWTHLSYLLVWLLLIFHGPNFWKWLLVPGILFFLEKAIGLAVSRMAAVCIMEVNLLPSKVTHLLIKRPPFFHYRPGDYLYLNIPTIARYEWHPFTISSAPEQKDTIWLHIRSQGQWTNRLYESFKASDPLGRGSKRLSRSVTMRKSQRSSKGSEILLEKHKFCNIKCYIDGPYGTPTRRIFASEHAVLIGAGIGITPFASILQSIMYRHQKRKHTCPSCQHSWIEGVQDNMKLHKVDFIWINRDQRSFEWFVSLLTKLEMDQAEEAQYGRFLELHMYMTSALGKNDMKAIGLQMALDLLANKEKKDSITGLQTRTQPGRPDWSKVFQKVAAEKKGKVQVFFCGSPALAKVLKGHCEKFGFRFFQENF

SMILES	composite z-score [1]	z-score [2]	z-score [3]	z-score [4]	z-score [5]	composite z-score [6]	composite z-score [7]	composite z-score (Torsin-1A (Homo sapiens) [8])	composite z-score (Torsin-1A (Homo sapiens) [9])	composite z-score [10]	z-score [11]	composite z-score [12]	z-score [13]	z-score [14]	z-score [15]	z-score [16]	z-score [17]	z-score [18]	z-score [19]	z-score [20]
NC(=O)NCC#Cc1ccc2c(c1)[C@]1(C(=O)N2)[C@H](C(=O)NC[C@H](O)c2ccccc2)[C@H]2C(=O)O[C@H](c3ccccc3)[C@H](c3ccccc3)N2[C@@H]1c1ccc(OCCO)cc1	0.496	0.546 (inactive)	-0.223 (inactive)	-0.698 (inactive)	-0.535 (inactive)	0.661	0.185	-0.0075	-0.002	0.728	0.851 (inactive)	0.157	4.47 (inactive)	1.72 (inactive)	1.55 (inactive)	0.49 (inactive)	0.0785	1.59 (inactive)	0.849 (inactive)	0.737
COCCOC(=O)N1C(=O)[C@@]2(c3cc(C#CC4(O)CCCCCC4)ccc31)[C@H](c1ccc(O)cc1)N1[C@H](c3ccccc3)[C@H](c3ccccc3)OC(=O)[C@H]1[C@@H]2C(=O)NC[C@H](O)c1ccccc1	0.677	-1.48 (inactive)	-0.277 (inactive)	0.712 (inactive)	-0.61 (inactive)	0.383	-0.125	0.116	1.09	1.21	-0.686 (inactive)	0.405	1.14 (inactive)	0.487 (inactive)	-1.17 (inactive)	0.196 (inactive)	0.101	1.97 (inactive)	0.895 (inactive)	1.2
CC1CC/C=C\[C@H]2OC34C=CCN(C(C)C)C(=O)[C@H]3N(CCCCCCO)C(=O)[C@@H]4C2C(=O)O1 (stereo not given in full)	-0.574	-0.183 (inactive)	-1.31 (inactive)	-0.342 (inactive)	-0.816 (inactive)	-0.931	-0.323	-1.83	-1.19	-0.159	3.07 (inactive)	-0.45	0.719 (inactive)	0.259 (inactive)	-0.987 (inactive)	-0.751 (inactive)	1.26	0.882 (inactive)	0.119 (inactive)	2.1
C[N+](C)(C)CCCCCCNC(=O)[C@H]1C[C@H]2C(=O)NCC(=O)N2[C@H]1c1ccc(O)cc1	0.119	-0.274 (inactive)	0.0567 (inactive)	-1.35 (inactive)	0.444 (inactive)	-0.337	-0.354	0.261	0.349	2.09	0.16 (inactive)	-0.455	1.76 (inactive)	0.682 (inactive)	-1.2 (inactive)	-0.0189 (inactive)	-0.217	0.446 (inactive)	0.256 (inactive)	0.328
O=C1C2C=CC(C(O)c3ccccc3)N(Nc3ccccc3F)C2C(=O)N1c1ccccc1 (stereo not given)	0.1	-1.7 (inactive)	0.298 (inactive)	0.0707 (inactive)	0.39 (inactive)	0.23	-0.127	-0.292	-0.493	-0.244	0.0394 (inactive)	0.002	7.12 (inactive)	1.21 (inactive)	0.368 (inactive)	0.632 (inactive)	0.113	-2.07 (inactive)	-3.6 (inactive)	-2.26
CN(C)C(=O)[C@@]1(CCS(=O)(=O)c2ccccc2)N=C(c2ccc(OCCCO)cc2)O[C@H]1c1ccccc1	0.543	-3.07 (inactive)	1.02 (inactive)	0.652 (inactive)	-0.481 (inactive)	0.926	0.0155	1.05	0.548	-1.01	-0.1 (inactive)	0.142	28.3 (active)	24.3 (active)	0.873 (inactive)	1.48 (inactive)	-0.789	0.441 (inactive)	0.114 (inactive)	-0.948
C=CCN1C(=O)[C@@]2(CCS(=O)(=O)c3ccccc3)N=C(c3ccc(OCCCO)cc3)O[C@H]2c2ccccc21	0.889	-2.49 (inactive)	0.369 (inactive)	-0.0808 (inactive)	-1.28 (inactive)	0.636	0.198	1.16	0.426	2.07	-0.135 (inactive)	0.235	29.9 (active)	25.2 (active)	1.73 (inactive)	6.35 (inactive)	1.06	-1.42 (inactive)	1.35 (inactive)	-0.428
C=CCOC(=O)[C@H]1[C@@H]2C(=O)O[C@@H](c3ccccc3)[C@@H](c3ccccc3)N2[C@@H](c2ccc(OCCOC(=O)[C@@H]3C[C@@H]4C(=O)N5CCC[C@H]5C(=O)N4[C@@H]3c3ccc(O)cc3)cc2)[C@]12C(=O)Nc1ccc(I)cc12	0.269	-0.648 (inactive)	-0.42 (inactive)	0.423 (inactive)	0.016 (inactive)	0.107	0.177	0.655	0.504	1.72	-0.695 (inactive)	0.293	1.81 (inactive)	1.74 (inactive)	0.836 (inactive)	0.889 (inactive)	-0.597	1.47 (inactive)	0.482 (inactive)	0.186
CCOC(=O)C1CCCCN1 (stereo not given)	0.781	0.319 (inactive)	0.566 (inactive)	-0.788 (inactive)	-0.398 (inactive)	0.412	0.705	0.544	0.388	0.506	-0.641 (inactive)	1.08	-0.536 (inactive)	0.0175 (inactive)	-0.965 (inactive)	0.0086 (inactive)	-0.0896	0.0494 (inactive)	0.0488 (inactive)	-0.117

Source: PubChem BioAssay
